We go through 20 compounds from PubChem BioAssay (NCATS).

Values joined by “and” are separate entries in the source; they are usually repeats but may differ in a detail not shown here. Equal values may be shown once. Inconclusive results are not listed. A number with no mark means an inactive call. Active and inactive are the calls of the source. The call rests on the fitted dose curve; in most records, active means well fitted inhibition curve with a large enough effect; inconclusive means small, poorly fitted or top-dose-only effect; inactive means flat fitted curve, though single readings scatter.

Assay [1] has as its system CRL-7250. In words: Cytotoxic Profiling of Annotated Libraries Using Quantitative High-Throughput Screening (AID 1296008). Further: potency means the concentration at half of the fitted maximal effect. On max response: on the % scale 0 is the no-effect control and ±100 the full control effect. The conditions noted are these: Five cell lines viability, CellTiter-Glo ATP luminescence, 48-72 h; max response: hits give low values. The procedure, abridged: (§1)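 Cells exposed to compounds for 48 or 72 hr at 37 degrees Celsius. Viability read as ATP-coupled luminescence with CellTiter-Glo after 10 min at room temperature.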
(In ATP-based viability assays light output follows the ATP content of the culture.)

In assay [2] the test system is HEK293. Described as above. The conditions noted are these: Five cell lines viability, CellTiter-Glo ATP luminescence, 48-72 h; max response: hits give low values. Summed up:
as §1

Assay [3] concerns HaCat. The assay is described as above. The conditions noted are these: Five cell lines viability, CellTiter-Glo ATP luminescence, 48-72 h; max response: hits give low values. Summed up:
as §1

Assay [4] deals with KB-3-1. The assay is described as above. The conditions noted are these: Five cell lines viability, CellTiter-Glo ATP luminescence, 48-72 h; max response: hits give low values. Summed up: as §1
The subject of assay [5] is NIH3T3. The description is as above. The conditions noted are these: Five cell lines viability, CellTiter-Glo ATP luminescence, 48-72 h; max response: hits give low values. Summed up: as §1
The test system of assay [6] is HACAT. In words: qHTS assay to identify novel small-molecules to repurpose for Merkel cell carcinoma treatment (AID 1296009). To be noted: MCC and control cell lines, CellTiter-Glo viability, 72 h; at 44.8 µM (top of the series) unless noted. The procedure, abridged:
(§2)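 Dose-response viability screen; 72 hr exposure at 37 degree celsius; CellTiter-Glo added, 10 min room temperature, luminescence read; RLUs scaled between no-cell and DMSO wells.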

Assay [7] relates to HEK293T. The description is as above. To be noted: MCC and control cell lines, CellTiter-Glo viability, 72 h; series mostly up to 44.8 µM. Summed up: as §2
Further: nearly all actives have a fitted effect of over 60% in size.

In the case of `C[C@H](NC(=O)Cc1cc(F)cc(F)c1)C(=O)N[C@H](C(=O)OC(C)(C)C)c1ccccc1`, the max response in assay [1] was -1.21%; in assay [2], -28.5%; in assay [4], -8.93%; in assay [5], -8.45%. In addition, the call in assay [3] and in assay [6] was inactive.

On to `O=C(O)CCCCC(CCSCc1ccccc1)SCc1ccccc1` (stereo not drawn), for which the results for the max response in assay [1], in assay [2] and in assay [5] were 0.756%, -0.529% and 2.24%, respectively. Moreover, the compound was called inactive in assay [3], in assay [4] and in assay [6].

In the case of `CCOC(=O)N1CCN([N+]([O-])=NOc2ccc([N+](=O)[O-])cc2[N+](=O)[O-])CC1`, the figures for the max response in assay [1] and in assay [3] were -5.72% and 3.57%, respectively. Further, the values for the Potency in assay [2] and in assay [5] were 3.72 µM (active) and 9.35 µM (active), respectively. The compound was called inactive in assay [4].

On to `CN(N=O)C(=O)N[C@H]1C(O)OC(CO)[C@@H](O)[C@H]1O` (stereo partly drawn), for which the max response in assay [1] is -3.47%; in assay [2], -7.38%; in assay [4], 2.81%; in assay [5], -17.4%. Further, the outcome in assay [3] and in assay [6] was inactive.

As to `CC(=O)O[C@]1(C(C)=O)CC[C@H]2[C@@H]3C=C(C)C4=CC(=O)CC[C@]4(C)[C@@H]3CC[C@@]21C`, the compound was classed as inactive in assay [1] and in assay [4]. Further, the values for the max response in assay [2] and in assay [5] were -9.75% and 4.47%, respectively. Besides, the outcome in assay [3] and in assay [6] was “inactive; activator” throughout.

Take `N#CNC(=NCCCCCCOc1ccc(Cl)cc1)Nc1ccncc1`: the max response was -103% in assay [1] and -111% in assay [2]. Besides, the figures for the Potency in assay [3], in assay [4] and in assay [5] were 0.0209 µM (active), 0.0037 µM (active) and 0.296 µM (active), respectively.

Take `COc1cc(C)c(C=CC(C)=CC=CC(C)=CC(=O)O)c(C)c1C`: the max response in assay [1] is -4.27%; in assay [2], -16.6%; in assay [5], -4.41%. In addition, the call in assay [3], in assay [4] and in assay [6] was inactive.

Take `CC(=O)O[C@H]1C[C@@H]2CC[C@H]3[C@H]4C[C@H]([N+]5(C)CCCCC5)[C@@H](OC(C)=O)[C@@]4(C)CC[C@@H]3[C@@]2(C)C[C@H]1[N+]1(C)CCCCC1`: the max response is 0.398% in assay [1], 0.173% in assay [2] and -1.21% in assay [5]. Besides, the compound was classed as inactive in assay [3], in assay [4] and in assay [6].

`CC(=O)NC(CS)C(=O)O` (stereo not drawn): the max response was 1.57% in assay [1], -9.86% in assay [2], -3.44% in assay [4] and -5.75% in assay [5]. In addition, the outcome in assay [3] and in assay [6] was inactive.

`CCCCCCCCCCCCCCCC(=O)OC[C@@H](NC(=O)C(Cl)Cl)[C@H](O)c1ccc([N+](=O)[O-])cc1`: the values for the max response in assay [1], in assay [2] and in assay [5] were -9.61%, 2.69% and 0.666%, respectively. Moreover, the call in assay [3], in assay [4] and in assay [6] was inactive.

Regarding `Nc1ccn(C[C@@H](CO)OCP(=O)(O)O)c(=O)n1`, the max response is 3.98% in assay [1], -0.164% in assay [2] and 0.667% in assay [5]. For the same compound, the compound was called inactive in assay [3] and in assay [4]. In addition, the outcome in assay [6] is “inactive [at 17.4 µM]”.

Consider `CN(C)CC[C@H](c1ccc(Cl)cc1)c1ccccn1`, for which the compound was classed as inactive in assay [1]. For the same compound, the max response in assay [2] was -15.3%; in assay [3], -31.9%; in assay [4], -7.57%; in assay [5] it was -0.393%.

As for `C[C@H]1C[C@H]2[C@@H]3CCC4=CC(=O)C=C[C@]4(C)[C@@H]3C(=O)C[C@]2(C)[C@@]1(O)C(=O)CO`, the figures for the max response in assay [1], in assay [2] and in assay [4] were -3.73%, 3.81% and 4.3%, respectively. The call in assay [3], in assay [5] and in assay [6] was inactive.

As to `C[C@@H]1C(=O)O[C@H]2CC34[C@H]5C[C@@H](C(C)(C)C)C36[C@H](OC(=O)[C@@H]6O)O[C@@]4(C(=O)O5)[C@]21O` (stereo partly drawn), the compound was classed as inactive in assay [1], in assay [3], in assay [5] and in assay [6]. Besides, the max response in assay [2] is 3.06%; in assay [4], 2.09%.

For `Cc1coc2c1C(=O)C(=O)c1c-2ccc2c(C)cccc12`, the max response is -23.2% in assay [1]; -8.46% in assay [2]; -4.31% and -4.38% in assay [5]. Moreover, the compound was called inactive in assay [3], in assay [4] and in assay [6].

Regarding `Oc1cc2c(cc1O)C1c3ccc(O)c(O)c3OCC1(O)C2` (stereo not drawn), the values for the max response in assay [1], in assay [2] and in assay [4] were 1.81%, 1.47% and 7.88%, respectively. Besides, the compound was called inactive in assay [3], in assay [5] and in assay [6].

As for `CC[C@H]1OC(=O)[C@H](C)[C@@H](O[C@H]2C[C@@](C)(OC)[C@@H](O)[C@H](C)O2)[C@H](C)[C@@H](O[C@@H]2O[C@@H](C)C[C@H](N(C)C)[C@@H]2O)[C@](C)(O)C[C@@H](C)C(=O)[C@H](C)[C@@H](O)[C@]1(C)O`, the figures for the max response in assay [1], in assay [2] and in assay [4] were 0.799%, -7.85% and 5.08%, respectively. Moreover, the outcome in assay [3], in assay [5] and in assay [6] was inactive.

As to `OC[C@@H](O)[C@@H](O)[C@H](O)[C@@H](O)CO`, the figures for the max response in assay [1], in assay [2] and in assay [5] were 0.947%, 2.06% and -2.12%, respectively. Besides, the outcome in assay [3], in assay [4] and in assay [6] was inactive.

For the compound `CCN(C(=O)c1c(O)c2c(Cl)cccc2n(C)c1=O)c1ccccc1`, the Potency in assay [1] was 5.9 µM (active); in assay [2], 4.18 µM (active). Besides, the result in assay [3] and in assay [6] was inactive. For the same compound, the figures for the max response in assay [4] and in assay [5] were 3.28% and -5.88%, respectively.

`Nc1nc(=O)n([C@H]2CSC(CO)O2)cc1F` (stereo partly drawn): the max response in assay [1] was -8.43%; in assay [4] it was 9.64%. Moreover, the compound was called inactive in assay [2], in assay [3], in assay [5] and in assay [6]. Also, in assay [7], the Potency result is “inactive”.
